# Test results published in PubChem BioAssay (Tox21).
# Several values for one entry are separate records, joined by “and”; a condition that tells them apart may be missing. Equal entries are not always repeated. Results filed as inconclusive are left out. Where a call stands in place of a potency, no number is given. More than one record can exist for a structure, and the calls need not agree. Activity calls are given as the source filed them. The call rests on the fitted dose curve; in most records, active means well fitted curve in the direction sought with a large enough effect in the repeat runs; inconclusive means weak or mixed curves; inactive means no such curve, though single readings can be large; an effect the other way counts as inactive or inconclusive.
# Experiments:
# [1] = A CellTox Green Cytotoxicity Assay to monitor cytotoxicity in HEK293 cells - 40 hour (AID 1224871); further: nearly all actives have a fitted effect of over 45% in size
# Summary of the method: (§1)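 Homogeneous no-lysis format: HEK293 cell suspension mixed with CellTox Green reagent, seeded, incubated 5 h at 37 C/5% CO2, then dosed by pintool with compound in DMSO.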
# [2] = qHTS RealTime-Glo MT Cell Viability Assay in HEK293 cells - 16 hour (AID 1224872); further: nearly all actives have a fitted effect of over 50% in size
# Summary of the method: (§2)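 Assay medium contained NanoLuc luciferase plus cell-permeant prosubstrate, added with HEK293 cells at 600 cells/well. After 5 h at 37 C/5% CO2 compounds were added; plates stayed at 37 C for 40 h with serial luminescence reads.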
# [3] = qHTS RealTime-Glo MT Cell Viability Assay in HepG2 cells - 8 hour (AID 1224873); further: nearly all actives have a fitted effect of over 55% in size
# Summary of the method: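 HepG2 cells mixed with RealTime-Glo MT reagents (NanoLuc plus cell-permeant prosubstrate) were seeded at 600 cells/well, incubated 5 h at 37 C/5% CO2, then pinned with compounds in DMSO; nonlytic luminescence tracked viability during 40 h treatment.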
# [4] = qHTS RealTime-Glo MT Cell Viability Assay in HEK293 cells - 40 hour (AID 1224874); conditions: RealTime-Glo luminescence; max response: stronger effect = lower value; further: nearly all actives have a fitted effect of over 50% in size
# Summary of the method: (§3)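 Measured as luminescence from the same continuously cultured HEK293 wells at successive time points (0, 8, 16, 24, 32, 40 h) after compound addition. Reagent present from seeding; dosing at 5 h; incubation 37 C.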
# [5] = A CellTox Green Cytotoxicity Assay to monitor cytotoxicity in HEK293 cells - 24 hour (AID 1224875); further: nearly all actives have a fitted effect of over 45% in size
# Summary of the method: as §1
# [6] = A CellTox Green Cytotoxicity Assay to monitor cytotoxicity in HepG2 cells - 16 hour (AID 1224876); further: nearly all actives have a fitted effect of over 45% in size
# Summary of the method: (§4)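 Fluorescent DNA-binding dye, 600 HepG2 cells/well, 5 h preincubation then compound in DMSO; same plates read at 0–40 h, 37 C.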
# [7] = qHTS RealTime-Glo MT Cell Viability Assay in HepG2 cells - 32 hour (AID 1224877); further: nearly all actives have a fitted effect of over 55% in size
# Summary of the method: (§5)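 qHTS, HepG2, 600 cells/well, RealTime-Glo (NanoLuc + prosubstrate) added with cells; 5 h preincubation; DMSO compound addition; 37 C; luminescence at 0/8/16/24/32/40 h.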
# [8] = A CellTox Green Cytotoxicity Assay to monitor cytotoxicity in HepG2 cells - 24 hour (AID 1224878); further: nearly all actives have a fitted effect of over 45% in size
# Summary of the method: as §4
# [9] = A CellTox Green Cytotoxicity Assay to monitor cytotoxicity in HepG2 cells - 40 hour (AID 1224879); further: nearly all actives have a fitted effect of over 40% in size
# Summary of the method: as §4
# [10] = qHTS RealTime-Glo MT Cell Viability Assay in HEK293 cells - 0 hour (AID 1224880); further: nearly all actives have a fitted effect of over 45% in size
# Summary of the method: as §3
# [11] = A CellTox Green Cytotoxicity Assay to monitor cytotoxicity in HepG2 cells - 0 hour (AID 1224882); further: nearly all actives have a fitted effect of over 35% in size
# Summary of the method: as §4
# [12] = A CellTox Green Cytotoxicity Assay to monitor cytotoxicity in HepG2 cells - 32 hour (AID 1224883); further: nearly all actives have a fitted effect of over 50% in size
# Summary of the method: as §4
# [13] = A CellTox Green Cytotoxicity Assay to monitor cytotoxicity in HEK293 cells - 8 hour (AID 1224884); further: nearly all actives have a fitted effect of over 35% in size
# Summary of the method: as §1
# [14] = qHTS RealTime-Glo MT Cell Viability Assay in HepG2 cells - 16 hour (AID 1224885); further: nearly all actives have a fitted effect of over 50% in size
# Summary of the method: as §5
# [15] = qHTS RealTime-Glo MT Cell Viability Assay in HEK293 cells - 24 hour (AID 1224886); further: nearly all actives have a fitted effect of over 50% in size
# Summary of the method: as §2
# [16] = A CellTox Green Cytotoxicity Assay to monitor cytotoxicity in HEK293 cells - 16 hour (AID 1224888); further: nearly all actives have a fitted effect of over 35% in size
# Summary of the method: as §1
# [17] = qHTS RealTime-Glo MT Cell Viability Assay in HepG2 cells - 0 hour (AID 1224889); further: nearly all actives have a fitted effect of over 50% in size
# Summary of the method: as §5
# [18] = A CellTox Green Cytotoxicity Assay to monitor cytotoxicity in HepG2 cells - 8 hour (AID 1224890); further: nearly all actives have a fitted effect of over 45% in size
# Summary of the method: as §4
# [19] = qHTS RealTime-Glo MT Cell Viability Assay in HEK293 cells - 8 hour (AID 1224887); further: nearly all actives have a fitted effect of over 50% in size
# Summary of the method: as §3
# [20] = A CellTox Green Cytotoxicity Assay to monitor cytotoxicity in HEK293 cells - 32 hour (AID 1224881); further: nearly all actives have a fitted effect of over 40% in size
# Summary of the method: as §1
# Potency means the concentration at half of the fitted maximal effect.
smiles,measurement,setting,value
CN(C)/N=N/c1nc[nH]c1C(N)=O,Potency,[1],inactive
same,Potency,[2],inactive
same,Potency,[3],inactive
same,max response,[4],-18.2% (inactive) and -3.15% (inactive)
same,Potency,[5],inactive
same,Potency,[6],inactive
same,Potency,[7],inactive
same,Potency,[8],inactive
same,Potency,[9],inactive
same,Potency,[10],inactive
same,Potency,[11],inactive
same,Potency,[12],inactive
same,Potency,[13],inactive
same,Potency,[14],inactive
same,Potency,[15],inactive
same,Potency,[16],inactive
same,Potency,[17],inactive
same,Potency,[18],inactive
CN(C)C,Potency,[1],inactive
same,Potency,[2],inactive
same,Potency,[3],inactive
same,max response,[4],3.08% (inactive) and -9.36% (inactive)
same,Potency,[5],inactive
same,Potency,[6],inactive
same,Potency,[7],inactive
same,Potency,[8],inactive
same,Potency,[9],inactive
same,Potency,[10],inactive
same,Potency,[12],inactive
same,Potency,[13],inactive
same,Potency,[14],inactive
same,Potency,[15],inactive
same,Potency,[19],inactive
same,Potency,[16],inactive
same,Potency,[17],inactive
same,Potency,[18],inactive
COc1ccc2nc(N)sc2c1,Potency,[1],inactive
same,Potency,[2],inactive
same,Potency,[3],inactive
same,max response,[4],7.94% (inactive)
same,Potency,[5],inactive
same,Potency,[6],inactive
same,Potency,[7],inactive
same,Potency,[8],inactive
same,Potency,[9],inactive
same,Potency,[10],inactive
same,Potency,[13],inactive
same,Potency,[14],inactive
same,Potency,[15],inactive and 3.09 µM (active)
same,Potency,[19],inactive
same,Potency,[16],inactive
same,Potency,[17],inactive
same,Potency,[18],inactive
CCCCCCC(C)O (stereo not drawn),Potency,[1],inactive
same,Potency,[2],inactive
same,Potency,[3],inactive
same,max response,[4],1.85% (inactive) and 4.03% (inactive)
same,Potency,[5],inactive
same,Potency,[6],inactive
same,Potency,[7],inactive
same,Potency,[8],inactive
same,Potency,[9],inactive
same,Potency,[10],inactive
same,Potency,[12],inactive
same,Potency,[13],inactive
same,Potency,[14],inactive
same,Potency,[15],inactive
same,Potency,[16],inactive
same,Potency,[17],inactive
same,Potency,[18],inactive
OCCNCCO,Potency,[1],inactive
same,Potency,[2],inactive
same,max response,[4],4.46% (inactive) and 5.31% (inactive)
same,Potency,[5],inactive
same,Potency,[6],inactive
same,Potency,[7],inactive
same,Potency,[8],inactive
same,Potency,[9],inactive
same,Potency,[10],inactive
same,Potency,[20],inactive
same,Potency,[11],inactive
same,Potency,[12],inactive
same,Potency,[13],inactive
same,Potency,[14],inactive
same,Potency,[15],inactive
same,Potency,[16],inactive
same,Potency,[17],inactive
same,Potency,[18],inactive
O=C(CCCN1CCC(O)(c2ccc(Cl)cc2)CC1)c1ccc(F)cc1,Potency,[1],49 µM (active) and inactive
same,Potency,[2],13.8 µM (active) and 5.35 µM (active)
same,Potency,[3],49 µM (active) and inactive
same,Potency,[4],21.9 µM (active) and 8.49 µM (active)
same,Potency,[6],43.6 µM (active) and inactive
same,Potency,[7],49 µM (active) and inactive
same,Potency,[8],24.5 µM (active)
same,Potency,[9],24.5 µM (active) and 26.8 µM (active)
same,Potency,[10],inactive
same,Potency,[20],49 µM (active) and inactive
same,Potency,[12],21.9 µM (active)
same,Potency,[13],inactive
same,Potency,[14],49 µM (active) and inactive
same,Potency,[15],13.8 µM (active) and 8.49 µM (active)
same,Potency,[17],inactive
same,Potency,[18],49 µM (active) and inactive
CC(C)(Oc1ccc(Cl)cc1)C(=O)O,Potency,[1],inactive
same,Potency,[2],inactive
same,Potency,[3],inactive
same,max response,[4],6.25% (inactive) and 5.25% (inactive)
same,Potency,[5],inactive
same,Potency,[6],inactive
same,Potency,[7],inactive
same,Potency,[8],inactive
same,Potency,[9],inactive
same,Potency,[10],inactive
same,Potency,[12],inactive
same,Potency,[13],inactive
same,Potency,[15],inactive
same,Potency,[19],inactive
same,Potency,[16],inactive
same,Potency,[17],inactive
same,Potency,[18],inactive
CCCN1C=CN(C)C1,Potency,[1],inactive
same,Potency,[2],inactive
same,Potency,[3],inactive
same,max response,[4],-1.14% (inactive) and -1.07% (inactive)
same,Potency,[5],inactive
same,Potency,[6],inactive
same,Potency,[7],inactive
same,Potency,[8],inactive
same,Potency,[9],inactive
same,Potency,[10],inactive
same,Potency,[12],inactive
same,Potency,[13],inactive
same,Potency,[14],inactive
same,Potency,[15],inactive
same,Potency,[16],inactive
same,Potency,[17],inactive
same,Potency,[18],inactive
CC/C(=C(/CC)c1ccc(O)cc1)c1ccc(O)cc1,Potency,[1],inactive
same,Potency,[2],15.4 µM (active) and 30.9 µM (active)
same,Potency,[3],inactive
same,Potency,[4],12.2 µM (active) and 27.5 µM (active) and 19 µM (active)
same,Potency,[5],inactive
same,Potency,[6],inactive
same,Potency,[7],inactive
same,Potency,[8],inactive
same,Potency,[9],inactive
same,Potency,[10],inactive
same,Potency,[11],inactive
same,Potency,[12],inactive
same,Potency,[13],inactive
same,Potency,[14],inactive
same,Potency,[15],12.2 µM (active) and 27.5 µM (active)
same,Potency,[16],inactive
same,Potency,[17],inactive
same,Potency,[18],inactive
CC/C=C\C/C=C\C/C=C\CCCCCCCC(=O)O,Potency,[1],inactive
same,Potency,[2],inactive
same,Potency,[3],inactive
same,max response,[4],-5.49% (inactive) and 15.2% (inactive)
same,Potency,[5],inactive
same,Potency,[6],inactive
same,Potency,[7],inactive
same,Potency,[8],inactive
same,Potency,[9],inactive
same,Potency,[10],inactive
same,Potency,[11],inactive
same,Potency,[13],inactive
same,Potency,[14],inactive
same,Potency,[15],inactive
same,Potency,[16],inactive
same,Potency,[17],inactive
same,Potency,[18],inactive
Nc1ccc(O)c(N)c1,Potency,[1],inactive
same,Potency,[2],inactive
same,Potency,[3],inactive
same,max response,[4],-10.8% (inactive) and -11.4% (inactive)
same,Potency,[5],inactive
same,Potency,[6],inactive
same,Potency,[7],inactive
same,Potency,[8],inactive
same,Potency,[9],inactive
same,Potency,[20],inactive
same,Potency,[11],inactive
same,Potency,[13],inactive
same,Potency,[15],inactive
same,Potency,[16],inactive
same,Potency,[17],inactive
same,Potency,[18],inactive
O=C1OC2(c3ccccc31)c1cc(I)c(O)c(I)c1Oc1c2cc(I)c(O)c1I,Potency,[1],11.8 µM (active) [middle of 4 runs]
same,Potency,[2],49.1 µM (active) and inactive
same,Potency,[4],49.1 µM (active)
same,max response,[4],-20.2% (inactive)
same,Potency,[5],12 µM (active) [middle of 4 runs]
same,Potency,[6],11.8 µM (active) [middle of 4 runs]
same,Potency,[7],39 µM (active) and 24.8 µM (active) and 29.8 µM (active)
same,Potency,[8],13.3 µM (active) [middle of 4 runs]
same,Potency,[9],13.3 µM (active) [middle of 4 runs]
same,Potency,[10],5.56 µM (active) [middle of 4 runs]
same,Potency,[11],11.8 µM (active) [middle of 4 runs]
same,Potency,[12],13.3 µM (active) [middle of 4 runs]
same,Potency,[13],13.3 µM (active) [middle of 4 runs]
same,Potency,[14],39 µM (active) and 27.9 µM (active)
same,Potency,[15],49.1 µM (active) and inactive
same,Potency,[19],49.1 µM (active) and inactive
same,Potency,[16],13.3 µM (active) [middle of 4 runs]
same,Potency,[17],12.3 µM (active) [middle of 4 runs]
same,Potency,[18],11.8 µM (active) [middle of 4 runs]
